HT1080-NT tox – qHTS for induction of synthetic lethality in tumor cells producing 2HG: qHTS for the HT-1080-NT fibrosarcoma cell line. HT-1080-NT fibrosarcoma viability, CellTiter-Glo ATP luminescence, 48 h. Potency, µM (doses to about 46.1 µM), hits mostly cytotoxic. 360,000 compounds, 1.6% hits;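 note: NT is the 2HG producing partner of a matched IDH1 knockdown line; nearly all actives have a fitted effect of over 55% in size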
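HT-1080-NT fibrosarcoma cells (2HG-overproducing), 750 cells/well in RPMI with 5% FBS, dosed after 2 h and incubated 48 h at 37C. CellTiter-Glo luminescence normalized to DMSO and no-cell wells; concentration-response curves fitted and classed.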
DT40 TDP1 no CPT – qHTS for Inhibitors of human tyrosyl-DNA phosphodiesterase 1 (TDP1): qHTS in cells in absence of CPT | DT40 Tdp1-/- hTDP1 cells, no CPT, ATP luminescence, 48 h | Potency, µM (titrated, usually from 46.2 µM), most hits filed as inhibitors | 420,000 compounds, 15% hits; note: nearly all actives have a fitted effect of over 55% in size
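Luminescent ATP content (CellTiter-Glo) served as the growth readout. Knockout chicken DT40 cells expressing human TDP1 were exposed to compounds without camptothecin for a minimum 48 hr at 37 °C.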
DT40 TDP1 CPT – qHTS for Inhibitors of human tyrosyl-DNA phosphodiesterase 1 (TDP1): qHTS in cells in presence of CPT. chicken DT40 Tdp1-/-;hTDP1 cells + 20 nM CPT, ATP luminescence, 48 h. Potency, µM (titrated, usually from 46.2 µM), usual class: inhibitors. 420,000 compounds, 12% hits. AID 686979, 2013; note: nearly all actives have a fitted effect of over 55% in size
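Chicken DT40 Tdp1-/- cells complemented with human TDP1, 400 cells/well, exposed to compounds plus 20 nM camptothecin for at least 48 h at 37 C; viability read as ATP content by CellTiter-Glo luminescence.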
KB-V1 cytotox – qHTS assay for MDR1-selective chemotherapeutics: Primary screen using the drug-selected MDR subline cells KB-V1. KB-V1 MDR cells viability, CellTiter-Glo, 72 h. 400,000 compounds, 3.4% hits. Potency, µM (doses to about 46.1 µM), actives largely listed as cytotoxic; note: nearly all actives have a fitted effect of over 60% in size
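KB-V1 cells (P-gp-expressing MDR subline of KB-3-1) in phenol-red-free DMEM with 10% FBS were exposed to library compounds over a concentration series for 72 h at 37 degrees C. Viability read by CellTiter-Glo luminescence; concentration-effect curves fitted after normalization.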
KB-3-1 tox – qHTS assay for MDR1-selective chemotherapeutics: Primary screen using the parental adenocarcinoma cell KB-3-1; KB-3-1 viability, CellTiter-Glo ATP luminescence, 72 h; Potency, µM (titrated, usually from 46.1 µM), most hits filed as cytotoxic; 400,000 compounds, 1.4% hits; note: nearly all actives have a fitted effect of over 60% in size
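KB-3-1 parental drug-naive adenocarcinoma cells in DMEM/10% FBS, incubated 72 h at 37 C with pin-transferred compounds across a concentration series. Viability by CellTiter-Glo luminescence; concentration-response curves fitted after normalization.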
HT1080 IDH1KD tx – qHTS for induction of synthetic lethality in tumor cells producing 2HG: qHTS for the HT-1080-IDH1KD cell line | Potency, µM (top dose mostly 46.1 µM), usual class: cytotoxic | HT-1080 IDH1 knockdown viability, ATP luminescence, 48 h | 360,000 compounds, 2% hits | AID 686971, 2013
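Viability of IDH1-knockdown HT-1080 fibrosarcoma cells was assessed by CellTiter-Glo after 48 h at 37 °C with titrated compound; concentration-effect curves were classified by fit quality and response size.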
Hits are given with their value; [ ] = remark or other dose. This is a sample that favours compounds with a hit; in the whole collection about 19% have one here. Calls come from the whole dose curve; as a rule, active = well fitted curve in the direction sought with a large enough effect; inconclusive = small, poorly fitted or top-dose-only effect, or another doubt; inactive = no such curve, though single readings can be large; an effect the other way counts as inactive or inconclusive.

`CCCCCc1cc(O)c2c(C)cc(=O)oc2c1` gave HT1080-NT tox inactive, DT40 TDP1 no CPT 16µM, DT40 TDP1 CPT 23µM, KB-V1 cytotox inconclusive, KB-3-1 tox inconclusive and HT1080 IDH1KD tx inconclusive.
For CCCc1c(C(=O)N/N=C/c2ccc3c(c2)OCO3)nnn1-c1nonc1N the results were HT1080-NT tox inactive, DT40 TDP1 no CPT inactive, DT40 TDP1 CPT inactive, KB-V1 cytotox inactive, KB-3-1 tox inactive and HT1080 IDH1KD tx inactive.
Screening Cc1cc(C(=O)Nc2ccc(C(C)C)cc2)c2c(C)nn(-c3ccccc3)c2n1 returned KB-V1 cytotox inconclusive and KB-3-1 tox inactive.
For CCn1c2ccccc2c2cc(CN3CCN(C(=O)c4ccco4)CC3)ccc21 the results were HT1080-NT tox inconclusive, DT40 TDP1 no CPT 23µM, DT40 TDP1 CPT inconclusive, KB-V1 cytotox inactive, KB-3-1 tox inactive and HT1080 IDH1KD tx inconclusive.
O=c1[nH]cc(CCc2ccccc2)c(=O)[nH]1 was read as HT1080-NT tox inactive, DT40 TDP1 no CPT inactive, DT40 TDP1 CPT inactive, KB-V1 cytotox inconclusive, KB-3-1 tox inactive and HT1080 IDH1KD tx inactive.
Screening CCCCNS(=O)(=O)c1ccc(NC(=O)c2c(-c3ccccc3Cl)noc2C)cc1 returned HT1080-NT tox inconclusive, DT40 TDP1 no CPT inconclusive, DT40 TDP1 CPT inactive, KB-V1 cytotox 21µM, KB-3-1 tox inactive and HT1080 IDH1KD tx inconclusive.
Screening COC(=O)c1c(NC(=O)c2cc3ccccc3c(=O)o2)sc2c1CCCC2 returned KB-V1 cytotox inactive and KB-3-1 tox inactive.
Screening CCOC(=O)N1CCC(NC(=O)c2ccc(CS(=O)c3cccc(C)c3)o2)CC1 (stereo unspecified) returned HT1080-NT tox inactive, DT40 TDP1 no CPT inactive, DT40 TDP1 CPT inactive, KB-V1 cytotox inactive, KB-3-1 tox inactive and HT1080 IDH1KD tx inactive.
Screening COc1ccc(-c2nnc(-c3ccc(N)cc3)o2)cc1 returned HT1080-NT tox inactive, DT40 TDP1 no CPT inactive, DT40 TDP1 CPT inactive, KB-V1 cytotox inactive, KB-3-1 tox inactive and HT1080 IDH1KD tx inactive.
CCOc1ccc(NC(=O)Cn2c(=O)n(CCc3ccccc3)c(=O)c3c4c(sc32)CCCC4)cc1 was read as DT40 TDP1 no CPT inactive, DT40 TDP1 CPT inactive, KB-V1 cytotox inactive and KB-3-1 tox inactive.
`O=C(CSc1nnc(-c2cccnc2)n1Cc1ccco1)c1ccc2ccccc2c1` gave HT1080-NT tox inactive, DT40 TDP1 no CPT inconclusive, DT40 TDP1 CPT inconclusive, KB-V1 cytotox 14.6µM, KB-3-1 tox inactive and HT1080 IDH1KD tx inactive.
Screening COc1ccc(C(=O)CSc2nc(C(C)(C)C)nc3ccccc23)cc1 returned HT1080-NT tox inactive, DT40 TDP1 no CPT 20.6µM, DT40 TDP1 CPT inconclusive, KB-V1 cytotox inactive, KB-3-1 tox inactive and HT1080 IDH1KD tx inactive.
COCCn1c(=NC(=O)c2ccc3c(c2)OCCO3)sc2cc(C(=O)OC)ccc21 was read as DT40 TDP1 no CPT inactive, DT40 TDP1 CPT inactive, KB-V1 cytotox inactive and KB-3-1 tox inactive.
`O=C(C(Sc1ccccc1)c1ccccc1)N1CCOCC1` (stereo unspecified) gave HT1080-NT tox inactive, DT40 TDP1 no CPT inactive, DT40 TDP1 CPT inactive, KB-V1 cytotox 18.4µM, KB-3-1 tox inactive and HT1080 IDH1KD tx inactive.
CC1=C(C(=O)Nc2cccnc2)C(c2ccc(Cl)cc2)n2nc(-c3ccccc3)nc2N1 (stereo unspecified) was read as DT40 TDP1 no CPT inconclusive, DT40 TDP1 CPT 16µM, KB-V1 cytotox inactive and KB-3-1 tox inactive.
For COc1ccc(CNC(=O)c2ccc3c(Cl)c4c(nc3c2)CCCC4)c(OC)c1 the results were DT40 TDP1 no CPT 23µM, DT40 TDP1 CPT inconclusive, KB-V1 cytotox inactive and KB-3-1 tox inactive.
For CCOC(=O)c1cc2sccc2n1CC(=O)N1CCCc2ccccc21 the results were HT1080-NT tox inactive, DT40 TDP1 no CPT inconclusive, DT40 TDP1 CPT inconclusive, KB-V1 cytotox inconclusive, KB-3-1 tox inactive and HT1080 IDH1KD tx inactive.
For C/C(=N\NC(=O)c1c(C)nc2ccccn12)c1ccco1 the results were HT1080-NT tox inactive, DT40 TDP1 no CPT inactive, DT40 TDP1 CPT inactive, KB-V1 cytotox inactive, KB-3-1 tox inactive and HT1080 IDH1KD tx inactive.
`CCOC(=O)c1sc(NC(=O)CCc2ccccc2)nc1C` gave HT1080-NT tox inactive, DT40 TDP1 no CPT 1.2µM, DT40 TDP1 CPT 1.8µM, KB-V1 cytotox inactive, KB-3-1 tox inconclusive and HT1080 IDH1KD tx inactive.
For CCCOc1c(Br)cc(C(N)=O)cc1OCC the results were HT1080-NT tox inactive, DT40 TDP1 no CPT inconclusive, DT40 TDP1 CPT 23µM, KB-V1 cytotox inactive, KB-3-1 tox inactive and HT1080 IDH1KD tx inactive.
`O=C(N/N=C/c1ccc([N+](=O)[O-])s1)c1cccc(Br)c1` gave HT1080-NT tox 11.6µM, DT40 TDP1 no CPT 10.3µM, DT40 TDP1 CPT 9.2µM, KB-V1 cytotox inconclusive, KB-3-1 tox inactive and HT1080 IDH1KD tx 20.6µM.
Screening CSc1ccc(C(O)c2ncc(-c3ccc(F)cc3)[nH]2)cc1 (stereo unspecified) returned HT1080-NT tox inactive, DT40 TDP1 no CPT 15µM, DT40 TDP1 CPT 29µM, KB-V1 cytotox inactive, KB-3-1 tox inactive and HT1080 IDH1KD tx inactive.
Nn1c(SCc2ccc(Br)cc2)nnc1-c1cccnc1 was read as HT1080-NT tox inactive, DT40 TDP1 no CPT inactive, DT40 TDP1 CPT inactive, KB-V1 cytotox inactive, KB-3-1 tox inactive and HT1080 IDH1KD tx inactive.
O=c1oc(-c2ccccc2)nc2sc3c(c12)CCC3 was read as HT1080-NT tox inactive, DT40 TDP1 no CPT inactive, DT40 TDP1 CPT inactive, KB-V1 cytotox inactive, KB-3-1 tox inactive and HT1080 IDH1KD tx inactive.
CCOC(=O)c1c(C)c(-c2ccccc2)n(CC(=O)Nc2cc(OC)cc(OC)c2)c1C was read as DT40 TDP1 no CPT inconclusive, DT40 TDP1 CPT inconclusive, KB-V1 cytotox inactive and KB-3-1 tox inactive.
Screening O=C(Nc1ccc(Br)cn1)c1cccc(-c2cc3ccccc3oc2=O)c1 returned HT1080-NT tox inconclusive, DT40 TDP1 no CPT inconclusive, DT40 TDP1 CPT inconclusive, KB-V1 cytotox inactive, KB-3-1 tox inconclusive and HT1080 IDH1KD tx 23.1µM.

Screening results as filed in PubChem.
